# Only some compounds are listed: those with a hit (about 3.5% of all), similar ones and a draw of the others.
# GPR151 activ = activators of human GPR151; AID 1508602; 1% of 650,000 active; activation, % at 11.2 µM; PathHunter beta-arrestin GPR151 cells, luminescence; in the data active = activation above about 4.9%;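 also: 0% = median of compound wells and 100% = cells with positive control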
# MITF primary = blocks human microphthalmia-associated transcription factor; AlphaScreen MITF homodimerization, bead proximity signal; O75030; 0.91% of 650,000 active; AID 1259374; inhibition, % at 2.6 µM; in the data active = inhibition above about 50%;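 also: 0% = vehicle wells with protein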
# Target sequence (O75030 whole entry, looked up): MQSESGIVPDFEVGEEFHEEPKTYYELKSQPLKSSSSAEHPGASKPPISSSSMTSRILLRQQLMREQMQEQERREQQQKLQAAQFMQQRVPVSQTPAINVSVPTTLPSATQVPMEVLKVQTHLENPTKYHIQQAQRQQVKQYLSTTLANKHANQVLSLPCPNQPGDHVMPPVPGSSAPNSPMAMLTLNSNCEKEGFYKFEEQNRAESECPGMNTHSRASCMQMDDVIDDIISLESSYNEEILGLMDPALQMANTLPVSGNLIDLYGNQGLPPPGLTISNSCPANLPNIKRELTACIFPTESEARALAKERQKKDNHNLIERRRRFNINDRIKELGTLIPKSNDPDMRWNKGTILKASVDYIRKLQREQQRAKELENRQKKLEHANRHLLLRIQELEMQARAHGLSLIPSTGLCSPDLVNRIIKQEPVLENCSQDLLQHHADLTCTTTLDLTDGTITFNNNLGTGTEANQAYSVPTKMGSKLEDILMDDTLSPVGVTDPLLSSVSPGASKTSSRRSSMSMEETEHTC
# TEAD-YAP inh = TEAD-YAP interaction inhibition; HEK-TIYL cells, TEAD-Gal4/YAP UAS-luciferase luminescence; inhibition, % at 9.12 µM; 1.4% of 640,000 active; AID 1259422; in the data active = inhibition above about 32%;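 also: 0% = median of test compound wells and 100% = reference inhibitor wells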
# FBW7 activator = human FBW7 E3 ligase activation, primary screen | Q969H0 | normalized activity (activation), % at 26.1 µM | AlphaScreen FBW7–phospho-cyclin E peptide binding, activator screen | 0.13% of 650,000 active; in the data active = normalized activity above about 1.9%;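 also: purified mutant Fbw7 with reduced substrate affinity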
# The depositor's hits bear a star; ! = not confirmed by another sample.
SMILES,GPR151 activ,MITF primary,TEAD-YAP inh,FBW7 activator
Cc1ccoc1C(=O)N1CCC(Oc2ccc(C(=O)NCCc3ccccc3)cc2)CC1,1,-16,83*,0
CCN(CC)S(=O)(=O)c1nnc(NC(=O)CCc2ccccc2)s1,2,3,-1,0
O=C(N/N=C\c1ccccc1O)c1n[nH]c([N+](=O)[O-])n1,0,37,-5,0
CC(=O)c1cc2c(nc1C)sc1c(N)nc(N)nc12,-2,-8,2,0
COc1cc([N+](=O)[O-])ccc1N/C(N)=N/c1nc(C)cc(C)n1,0,-20,57*!,0
Cc1nc2cc(Cl)c([N+](=O)[O-])cc2s1,2,3,1,2.0*
COC(=O)c1ccccc1N/C=C(\C#N)c1nc(-c2ccc(OC)c(OC)c2)cs1,-1,7,4,0
CCCCOC(=O)C1=C(C)NC2=C(C(=O)CC(C)(C)C2)C1c1cc(OC)c(OC)c(OC)c1 (stereo unspecified),0,0,5,0
CCOC(=O)c1c(C)[nH]c(C(=O)N/N=C\c2ccccc2Cl)c1C,3,-7,40*,0
Cc1nc2c(-c3ccccc3)cnn2c(N)c1-c1ccccc1,1,0,90*,0
COCCn1c(C)cc(/C=C2\C(=O)NC(=O)N(Cc3ccco3)C2=O)c1C,0,29,-6,0
Oc1ccc(-c2noc(-c3ccc(F)cc3)n2)cc1,-9,-1,65*,0
CC(C(=O)Nc1ccccn1)N1Cc2ccccc2C1=O (stereo unspecified),0,-5,48*,0
Cc1nc(-c2cc3ccc(O)cc3oc2=O)cs1,-8,-6,-29,0
C[n+]1c2cc(N)ccc2cc2ccc(N)cc21,0,52*!,-1,0
CCN(CC)c1ccc(C(=O)Nc2ccc3c4c(cccc24)C(=O)N3CC)cc1,1,-9,-4,0
COc1ccccc1C(NC(=O)C1CCN(C(=O)OC(C)C)CC1)c1ccccn1 (stereo unspecified),-1,2,-4,0
Cc1cc(C)c(S(=O)(=O)NCc2ccncc2)c(C)c1,0,-6,46*,0
CC(=O)Nc1cccc(-c2cncc(-c3cccc(N)c3)n2)c1,0,12,-3,0
C[n+]1c2cc(N)ccc2cc2ccc(N)cc21 (tested in a mixture with another compound),-3,57*,-14,0
O=C(NNC(=O)c1cc([N+](=O)[O-])ccc1Cl)c1ccc([N+](=O)[O-])cc1,0,6,16,1
C(=C\c1nn2c(Cc3ccccc3)nnc2s1)/c1ccccc1,0,-17,-18,0
CCOc1ccc(OCC(=O)Nc2ccccc2CC)cc1,-1,2,-8,0
CCOC(=O)C1CCCN(c2ncnc3scc(-c4ccccc4)c23)C1 (stereo unspecified),1,4,-19,0
COc1ccc(NC(=O)COc2ccc(C=O)cc2Cl)cc1,-1,-12,-25,0
SMILES,GPR151 activ,MITF primary,TEAD-YAP inh,FBW7 activator
CCN(Cc1ccccc1)S(=O)(=O)c1cc(C(=O)Nc2cccc(Cl)c2)ccc1F,1,7,58*,0
Cc1ccc(CN(C)CCc2ccccn2)cc1,0,35,-1,0
COCCN(Cc1ccccn1)C(Cc1ccccc1)C1CCN(Cc2cnn(C)c2)CC1 (stereo unspecified),-1,-2,-2,0
Cc1ccc(C(=O)Nc2ccc(Sc3ccccc3)cc2)cc1S(=O)(=O)N1CCOCC1,0,16,36*,0
COc1cc(/C=C2\SC(N3CCCC(C)C3)=NC2=O)ccc1O (stereo unspecified),1,2,56*,0
FC(F)(F)c1cccc(NCc2cn3cccnc3n2)c1,0,3,-1,2.3*
COc1ccc2[nH]c(=O)c(CN(Cc3cccnc3)C(=O)Nc3ccc(F)cc3)cc2c1,0,13,46*,1
CC(C)n1cnc2c(NCCc3ccc(O)cc3)nc(-c3ccc(C(N)=O)cc3)nc21,-1,15,52*,0
O=C(NCCCO)C(=O)NCC1OCCCN1S(=O)(=O)c1ccc(F)cc1 (stereo unspecified),-2,4,-2,0
CCN(CC)C(=O)Oc1ccc2ccccc2c1,1,-9,-50,0

# Screening data: PubChem, The Scripps Research Institute Molecular Screening Center
